Results filed as inconclusive are left out. The source made the active and inactive calls. Calls come from the whole dose curve; as a rule, active = well fitted curve in the direction sought with a large enough effect; inconclusive = small, poorly fitted or top-dose-only effect, or another doubt; inactive = no such curve, though single readings can be large; an effect the other way counts as inactive or inconclusive.

In the first test the target is Arylsulfatase A (Homo sapiens) (UniProt P15289). Put plainly: qHTS screen for enhancers of Arylsulfatase A (ASA1): LOPAC Validation Assay (AID 720538). For activity change, positive = activation: 0% is about no effect. Conditions: ASA enzyme activity, LOPAC qHTS enhancer assay; series mostly up to 57.5 µM; activity change, positive = activation: at the top concentration. In a few lines: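 Read-out: fluorescence at Ex=525/Em=598 nm after 1N NaOH final stop. Patient fibroblasts carrying ASA-I179S had 48h compound exposure, then 14h room-temperature pNCS hydrolysis (0.5mM final) in lysis buffer. Signal increase = enhanced activity.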
Arylsulfatase A (Homo sapiens), sequence (P15289 whole entry, looked up): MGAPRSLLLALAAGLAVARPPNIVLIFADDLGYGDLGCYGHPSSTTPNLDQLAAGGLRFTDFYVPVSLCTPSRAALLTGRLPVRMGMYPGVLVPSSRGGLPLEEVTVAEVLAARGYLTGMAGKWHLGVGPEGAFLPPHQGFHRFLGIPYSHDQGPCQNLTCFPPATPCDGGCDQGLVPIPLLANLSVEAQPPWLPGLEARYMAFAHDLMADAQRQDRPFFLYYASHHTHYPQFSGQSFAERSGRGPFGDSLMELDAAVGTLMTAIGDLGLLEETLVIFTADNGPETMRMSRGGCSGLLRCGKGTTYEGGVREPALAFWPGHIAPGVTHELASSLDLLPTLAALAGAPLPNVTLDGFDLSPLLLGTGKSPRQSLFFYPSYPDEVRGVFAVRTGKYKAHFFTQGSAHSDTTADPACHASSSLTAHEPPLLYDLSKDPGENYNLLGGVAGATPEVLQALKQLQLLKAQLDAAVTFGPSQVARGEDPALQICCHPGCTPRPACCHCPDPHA
(In general: Quantitative high-throughput screening tests each substance at several concentrations.)
As to `CCO/C([O-])=N/c1c[n+](N2CCOCC2)no1`, the “activity change, positive = activation” value is -53.5% (inactive).

In the case of `C(=C\c1ccccc1)/CN1CCN(C(c2ccccc2)c2ccccc2)CC1`, the “activity change, positive = activation” value is -10.3% (inactive).

`CCCN(CCC)C(=O)C(CCC(=O)O)NC(=O)c1ccccc1` (configuration not stated): the result was inactive.

With `COCCCC/C(=N\OCCN)c1ccc(C(F)(F)F)cc1`, the “activity change, positive = activation” value is -62.9% (inactive).

As to `Cc1ccc(Cl)c(Nc2ccccc2C(=O)O)c1Cl`, the result was inactive.

Take `C[N+](C)(C)CCOC(N)=O`: the “outcome” value is “inactive; inhibitor; fitted 3.0131 uM”.

With `OCCN1CCN(CCCN2c3ccccc3C=Cc3ccccc32)CC1`, the “activity change, positive = activation” value was 12.4% (inactive).

As for `CCNC(=O)N1CCN(CCCC(c2ccc(F)cc2)c2ccc(F)cc2)CC1`, the outcome was inactive.

Take `CCCCCN(CCCCC)C(=O)C(CCC(=O)O)NC(=O)c1ccc(Cl)c(Cl)c1` (configuration not stated): the “outcome” value was “inactive; inhibitor; fitted 8.4921 uM”.

As for `CNCCC(Oc1ccccc1OC)c1ccccc1` (configuration not stated), the “activity change, positive = activation” value is -74.4% (inactive).

Regarding `COc1cc(C(=O)OCCCN2CCCN(CCCOC(=O)c3cc(OC)c(OC)c(OC)c3)CC2)cc(OC)c1OC`, the “activity change, positive = activation” value is 10.1% (inactive).

With `CN(C)CCCN1c2ccccc2Sc2ccccc21`, the “outcome” value was “inactive; inhibitor; fitted 2.6855 uM”.

On to `CCc1cccc(N(C)C(N)=Nc2cccc3ccccc23)c1`, for which the “activity change, positive = activation” value was 12.9% (inactive).

Take `CN1CCN(C2=Nc3ccccc3Oc3ccc(Cl)cc32)CC1`: the “activity change, positive = activation” value was -2.06% (inactive).

For `CC(C)(C)NCC(O)c1cc(O)cc(O)c1` (configuration not stated), the “activity change, positive = activation” value was -34% (inactive).

Regarding `CCN(CC)CCNC(=O)c1cc(S(C)(=O)=O)ccc1OC`, the “activity change, positive = activation” value was -62.5% (inactive).

Consider `O=C(CCCN1CCC(O)(c2cccc(C(F)(F)F)c2)CC1)c1ccc(F)cc1`, for which the “activity change, positive = activation” value was -21.6% (inactive).

`COc1ccc(CCN(C)CCCC(C#N)(c2cc(OC)c(OC)c(OC)c2)C(C)C)cc1OC` (configuration not stated): the “outcome” value was “inactive; inhibitor; fitted 4.2562 uM”.

Turning to `Cc1nc2c([nH]1)c(=O)n(C)c(=O)n2Cc1ccco1`, the “activity change, positive = activation” value is -14.8% (inactive).

As to `CC(C(=O)O)c1ccc(CC2CCCC2=O)cc1` (configuration not stated), the “activity change, positive = activation” value is 5.67% (inactive).

Turning to `CC(=O)Oc1cc(C(C)C)c(OCCN(C)C)cc1C`, the “activity change, positive = activation” value was 22.2% (inactive).

As to `C[n+]1cc2c3c(ccc2c2ccc4cc5c(cc4c21)OCO5)OCO3`, the “activity change, positive = activation” value was -41.7% (inactive).

As for `NC(N)=N/N=C/c1c(Cl)cccc1Cl`, the outcome was inactive.

`CCOC(=O)C1=C(C)NC(C)=C(C(=O)OC)C1c1cccc([N+](=O)[O-])c1` (configuration not stated): the outcome was inactive.

Take `CN(C)C/C=C(/c1ccc(Br)cc1)c1cccnc1`: the “activity change, positive = activation” value was -1.14% (inactive).

Consider `CN(C)CCOC(=O)COc1ccc(Cl)cc1`, for which the “outcome” value was “inactive; inhibitor; fitted 8.4921 uM”.

On to `CCCN(CCC)CCc1cccc2c1CC(=O)N2`, for which the “outcome” value is “inactive; inhibitor; fitted 6.7456 uM”.

Take `CN/C(=C\[N+](=O)[O-])NCCSCc1ccc(CN(C)C)o1`: the outcome was inactive.

With `CCCC(C(=O)OCCN(CC)CC)(c1ccccc1)c1ccccc1`, the “outcome” value is “inactive; inhibitor; fitted 8.4921 uM”.

Consider `CN(C)CC/C=C1\c2ccccc2COc2ccccc21`, for which the result was inactive.

As for `Cc1nc2sccn2c(=O)c1CCN1CCC(=C(c2ccc(F)cc2)c2ccc(F)cc2)CC1`, the “activity change, positive = activation” value was -64.5% (inactive).

On to `NC(=O)c1cn(Cc2c(F)cccc2F)nn1`, for which the “outcome” value is “inactive; inhibitor; fitted 0.3013 uM”.

Regarding `C[N+](C)(C)CCOC(=O)CCC(=O)OCC[N+](C)(C)C`, the “activity change, positive = activation” value was 19.9% (inactive).

As for `O=C(O)CP(=O)(O)O`, the result was inactive.

Regarding `Cc1nnc(SCC2=C(C(=O)O)N3C(=O)[C@@H](NC(=O)Cn4cnnn4)[C@H]3SC2)s1`, the “activity change, positive = activation” value was 17.7% (inactive).

Regarding `Nc1c2c(nc3ccccc13)CCCC2O` (configuration not stated), the “activity change, positive = activation” value is 11.5% (inactive).

System in another test: not listed separately
Put plainly: qHTS for compounds that reverse cellular toxicity of Amyloid beta (A-beta) peptide in yeast: LOPAC Validation Assay (AID 720559).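 Note: plate controls were DMSO for no effect and equimolar ferric chloride plus clioquinol rescue for full effect.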 Conditions: yeast expressing A-beta; series mostly up to 46.1 µM; growth rescue, positive = activation: at the top concentration. Summed up:
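OD600 growth readout after 48 hr at 30 C; A-beta-toxic yeast plus pinned compounds in medium. Normalization: DMSO = negative, equimolar FeCl3 + clioquinol = positive.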
Take `CCO/C([O-])=N/c1c[n+](N2CCOCC2)no1`: the “growth rescue, positive = activation” value is -8.36% (inactive).

As for `C(=C\c1ccccc1)/CN1CCN(C(c2ccccc2)c2ccccc2)CC1`, the “growth rescue, positive = activation” value was 5.97% (inactive).

For `CCCN(CCC)C(=O)C(CCC(=O)O)NC(=O)c1ccccc1` (configuration not stated), the “growth rescue, positive = activation” value was -3.96% (inactive).

With `COCCCC/C(=N\OCCN)c1ccc(C(F)(F)F)cc1`, the “growth rescue, positive = activation” value was -4.28% (inactive).

With `Cc1ccc(Cl)c(Nc2ccccc2C(=O)O)c1Cl`, the “growth rescue, positive = activation” value is -2.49% (inactive).

With `C[N+](C)(C)CCOC(N)=O`, the “growth rescue, positive = activation” value is -6.34% (inactive).

`OCCN1CCN(CCCN2c3ccccc3C=Cc3ccccc32)CC1`: the “growth rescue, positive = activation” value was 7.26% (inactive).

Regarding `CCNC(=O)N1CCN(CCCC(c2ccc(F)cc2)c2ccc(F)cc2)CC1`, the “growth rescue, positive = activation” value is 3.57% (inactive).

Take `CCCCCN(CCCCC)C(=O)C(CCC(=O)O)NC(=O)c1ccc(Cl)c(Cl)c1` (configuration not stated): the “growth rescue, positive = activation” value was -4.75% (inactive).

Take `CNCCC(Oc1ccccc1OC)c1ccccc1` (configuration not stated): the “growth rescue, positive = activation” value is -0.0727% (inactive).

With `COc1cc(C(=O)OCCCN2CCCN(CCCOC(=O)c3cc(OC)c(OC)c(OC)c3)CC2)cc(OC)c1OC`, the “growth rescue, positive = activation” value was -2.11% (inactive).

Turning to `CN(C)CCCN1c2ccccc2Sc2ccccc21`, the “growth rescue, positive = activation” value is -8.29% (inactive).

With `CCc1cccc(N(C)C(N)=Nc2cccc3ccccc23)c1`, the “growth rescue, positive = activation” value is 2.52% (inactive).

For the compound `CN1CCN(C2=Nc3ccccc3Oc3ccc(Cl)cc32)CC1`, the “growth rescue, positive = activation” value was -1.45% (inactive).

With `CC(C)(C)NCC(O)c1cc(O)cc(O)c1` (configuration not stated), the “growth rescue, positive = activation” value was -0.52% (inactive).

For `CCN(CC)CCNC(=O)c1cc(S(C)(=O)=O)ccc1OC`, the “growth rescue, positive = activation” value was -6.16% (inactive).

As to `O=C(CCCN1CCC(O)(c2cccc(C(F)(F)F)c2)CC1)c1ccc(F)cc1`, the “growth rescue, positive = activation” value was 5.15% (inactive).

As for `COc1ccc(CCN(C)CCCC(C#N)(c2cc(OC)c(OC)c(OC)c2)C(C)C)cc1OC` (configuration not stated), the “growth rescue, positive = activation” value is -2.46% (inactive).

In the case of `Cc1nc2c([nH]1)c(=O)n(C)c(=O)n2Cc1ccco1`, the “growth rescue, positive = activation” value is -1.42% (inactive).

For `CC(C(=O)O)c1ccc(CC2CCCC2=O)cc1` (configuration not stated), the “growth rescue, positive = activation” value is 6.46% (inactive).

On to `CC(=O)Oc1cc(C(C)C)c(OCCN(C)C)cc1C`, for which the “growth rescue, positive = activation” value is 4.31% (inactive).

`C[n+]1cc2c3c(ccc2c2ccc4cc5c(cc4c21)OCO5)OCO3`: the “growth rescue, positive = activation” value was -3.85% (inactive).

In the case of `NC(N)=N/N=C/c1c(Cl)cccc1Cl`, the “growth rescue, positive = activation” value was 2.78% (inactive).

As to `CCOC(=O)C1=C(C)NC(C)=C(C(=O)OC)C1c1cccc([N+](=O)[O-])c1` (configuration not stated), the “growth rescue, positive = activation” value is -8.8% (inactive).

`CN(C)C/C=C(/c1ccc(Br)cc1)c1cccnc1`: the “growth rescue, positive = activation” value was -1.57% (inactive).

For the compound `CN(C)CCOC(=O)COc1ccc(Cl)cc1`, the “growth rescue, positive = activation” value is -6.16% (inactive).

As for `CCCN(CCC)CCc1cccc2c1CC(=O)N2`, the “growth rescue, positive = activation” value was -3.11% (inactive).

`CN/C(=C\[N+](=O)[O-])NCCSCc1ccc(CN(C)C)o1`: the “growth rescue, positive = activation” value was -0.483% (inactive).

Regarding `CCCC(C(=O)OCCN(CC)CC)(c1ccccc1)c1ccccc1`, the “growth rescue, positive = activation” value is 0.548% (inactive).

Consider `CN(C)CC/C=C1\c2ccccc2COc2ccccc21`, for which the “growth rescue, positive = activation” value is -5.96% (inactive).

As to `Cc1nc2sccn2c(=O)c1CCN1CCC(=C(c2ccc(F)cc2)c2ccc(F)cc2)CC1`, the “growth rescue, positive = activation” value is 2.57% (inactive).

Regarding `NC(=O)c1cn(Cc2c(F)cccc2F)nn1`, the “growth rescue, positive = activation” value was 6.48% (inactive).

`C[N+](C)(C)CCOC(=O)CCC(=O)OCC[N+](C)(C)C`: the “growth rescue, positive = activation” value is -6.57% (inactive).

On to `O=C(O)CP(=O)(O)O`, for which the “growth rescue, positive = activation” value is -2.69% (inactive).

In the case of `Cc1nnc(SCC2=C(C(=O)O)N3C(=O)[C@@H](NC(=O)Cn4cnnn4)[C@H]3SC2)s1`, the “growth rescue, positive = activation” value was 7.38% (inactive).

Consider `Nc1c2c(nc3ccccc13)CCCC2O` (configuration not stated), for which the “growth rescue, positive = activation” value is -4.08% (inactive).
